Growth data for 38 compounds are collected here from PubChem BioAssay (NCI).

The panel holds about 83,000 compounds, 20% with a hit somewhere; the sample as a whole holds those more often.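 Interpretation: 100, growth as untreated; towards 0, rising growth inhibition; 0, no net growth; 0 to -100, cell death. Compounds scoring below 10 were considered active.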 Calls of active or inactive are those of the source.

For this test, the system named is MCF7 breast. In words: NCI-60 one-dose screen, 48 h (100 = growth as untreated, 0 = no growth, -100 = all killed). Particulars: 10 µM unless noted.
For the compound `N/C(=N\C(N)=N\c1nc2ccccc2s1)c1cccc(Cl)c1`, the growth was 69.9% (inactive).
For `CCOC(=O)[C@@H](C)C[C@H](Cc1ccccc1)NC(=O)c1csc([C@@H](C[C@H](C(C)C)N(C)C(=O)[C@@H](NC(=O)[C@H]2C[C@H](O[Si](C)(C)C(C)(C)C)CCN2C)C(C)C)OC(C)=O)n1` the value was 13% [9.25 µM] (inactive); for `COC(=O)/C=C1\S/C(=N\NC(=O)c2cc3ccc2/C=C\c2ccc(cc2)/C=C\3)N(c2ccccc2)C1=O`, 23.2% (inactive).
For `NNC(=O)c1ccc(-n2nc(-c3ccccc3)c3ccccc32)cc1` the value was 74% (inactive); for `NC(=NCCCOc1ccc(F)cc1)Nc1ccc(I)cc1`, 10% (inactive); for `N#CC1C(C#N)C(C(=O)c2ccc(Br)cc2)N2c3ccccc3C=CC12` (stereo not drawn), 13% (inactive).
For `CCN1C(=O)/C(=C/C(=O)OC)S/C1=N\NC(=O)c1cc2ccc1/C=C\c1ccc(cc1)/C=C\2`, the growth was 43.7% (inactive).
The figure for `COc1ccccc1/C=C1\Oc2cc(OCCN3CCCC3)ccc2C1=O` is 68.1% (inactive); for `Cc1cc2nc3c4ccc(Br)cc4n(CCN(C)C)c3nc2cc1C` it is 0.513% (active).
The figure for `C/C(=N\Nc1cc(C)nc2ccc(Br)cc12)c1ccc([N+](=O)[O-])cc1` is 43.9% (inactive); for `COc1cc(C2C3CC4CCCC[C@H]4N3[C@@]3(C(=O)Nc4cc(Cl)ccc43)C2C(=O)c2nc3ccccc3[nH]2)cc(OC)c1OC` (stereo partly drawn) it is 30.4% (inactive).
For `O=C1OC(Cc2ccccc2)C1c1ccccc1` (stereo not drawn) the value was 98.1% (inactive).
Take `CC(Oc1ccc(C(=O)O)cc1C(F)(F)F)c1ccc(Oc2ccccc2)cn1` (stereo not drawn): the growth is 89.5% (inactive).
For `CC(Sc1nc2ccccc2c(=O)n1CCc1ccc(S(N)(=O)=O)cc1)C(=O)Nc1ccc(Cl)cc1` (stereo not drawn) the value was 84.6% (inactive); for `CC1=CCC(OC(=O)C(C)(O)CCC(O)(C(=O)OC2(C)C=CC(O)(C(C)C)CC2)C(C)C)(C(C)C)CC1` (stereo not drawn), 97.9% (inactive); for `ClC1=C(Br)C(Br)(Br)C(=C(Br)Br)C1(Br)Br`, 76.8% (inactive).
With `C=C1C(=O)O[C@H]2[C@H]1CC/C(CNC(=O)C(C)c1ccc(CC(C)C)cc1)=C\CC[C@@]1(C)O[C@@H]21` (stereo partly drawn), the growth was 4.24% (active).
For `CCCCCN1C=C/C(=C\C(=O)N2CCCc3ccccc32)c2ccccc21` the value was 91% (inactive); for `N#Cc1cc(-c2nc3ccccc3s2)c(=O)n(NS(=O)(=O)c2ccccc2)c1N`, 105% (inactive).
For `CCCOc1ccc(/C=N/Nc2cc(C)nc3ccc(Cl)cc23)cc1` the value was -20.5% (active).
On to `Cc1cccc(NC(=O)Nc2ccc(-n3cnc4cc(-c5ccc(O)cc5)ccc43)cc2)c1`, for which the growth is 16.9% (inactive).
The figure for `O=c1c2c(c(=O)n1O)c1c3ccc[nH]c3nc1c1nc3[nH]cccc3c12` is 73.5% (inactive); for `O=C(CNCCN1CCOCC1)N1c2cccc3cccc(c23)N(C(=O)CNCCN2CCOCC2)C1c1cn(-c2ccccc2)nc1-c1cccc([N+](=O)[O-])c1` it is 36.9% (inactive).
For `O=Cc1cc2ccccc2nc1Oc1ccc(C(F)(F)F)cc1` the value was 48.1% (inactive).
The figure for `COc1ccc(C(=O)/C=C/c2cc3ccccc3n3nnnc23)cc1` is 94.7% (inactive); for `CN1CCN(C(=O)[C@]23CCC(C)(C)C[C@H]2C2=CC[C@@H]4[C@@]5(C)C/C(=C/c6cccnc6)C(=O)C(C)(C)[C@@H]5CC[C@@]4(C)[C@]2(C)CC3)CC1` it is 22.9% (inactive).
For `CCN(CC)c1ccc(/C=N/NC(=O)CSc2nc3ccccc3c(=O)n2CCc2ccc(S(N)(=O)=O)cc2)c(O)c1`, the growth is 11.1% (inactive).
As to `CCCCCCNC(=O)Nc1ccc2cc3ccc(NC(=O)NCCCCCC)cc3nc2c1`, the growth was -57.4% (active).
The figure for `CCNC(=O)Oc1ccc(/C(=C(\C)c2ccccc2)c2ccc(OCCN(CC)CC)cc2)cc1` is 28.8% (inactive); for `CC/C(=C\c1ccc(OC)cc1)C(=O)c1ccc(OC)cc1` it is 107% (inactive); for `CCc1ccc(CNc2ccc(N3CCOCC3)c(C(=O)O)c2)cc1` it is 86.2% (inactive).
As to `Cc1ccc(NS(=O)(=O)c2ccc(-c3cnc(C4CC4)o3)cc2)cc1C(F)(F)F`, the growth was 26.6% (inactive).
For `C/C(=N\NC(=O)CSc1nc2ccccc2c(=O)n1CCc1ccc(S(N)(=O)=O)cc1)c1ccccn1` the value was 34.5% (inactive).
For `C=C(CBr)[C@@H]1CC[C@]2(COC(C)=O)CC[C@]3(C)[C@H](CC[C@@H]4[C@@]5(C)CCCNC(C)(C)[C@@H]5CC[C@]43C)[C@@H]12` the value was 21.5% (inactive); for `COc1ccc(C(=O)Nc2cccc(C3CCc4c(cc(OC)c(OC)c4OC)O3)c2)cc1` (stereo not drawn), 33.1% (inactive); for `N=C(N)c1ccc(OCCCCCCCCCCOc2ccc(C(=N)N)cc2)cc1`, -71.7% (active).
For `COc1cc2nc(-c3ccc(Cl)cc3)cc(OCCCN3CCOCC3)c2cc1OC` the value was 50.2% (inactive); for `Brc1ccc2[nH]cc(-c3cncn3CCc3ccccc3)c2c1`, 48.9% (inactive).
